Hits are enriched below; roughly 4.2% of the tested compounds scored in any of these assays.
hgDAF-12 ag: H. glycines DAF-12 receptor agonists, primary screen, cell-based, luminescence, HEK293, GAL4 fusion, UAS-luciferase | Nuclear hormone receptor DAF-12 (Heterodera glycines), GAL4 fusion | hit rate 1.8% among 370,000 | HEK293 GAL4-hgDAF12 UAS-luciferase reporter, agonist luminescence; normalized to butyrate control | activation, % at 6.8 µM;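 active = activation above a cutoff set at the mean of all screened compounds plus 3 SD, cut at about 10% in these data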;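 note: 0% = DMSO wells and 100% = sodium butyrate wells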
esBAF inh: Bmi1 luciferase reporter increase in mESCs, primary screen, esBAF inhibitor project, mouse ES cells, Bmi1 luciferase knock-in, single point | hit rate 2% among 350,000 | reporter increase, % at 12.5 µM | 24 h; 100% = twice the neutral-well signal | AID 602393, 2012; in the data active = activation above about 40%; inconclusive = no clear call, values can overlap the other calls;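 note: 0% = median of the plate's neutral control wells and 100% = double that signal; a rise in the Bmi1 reporter signal indicates esBAF inhibition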
ssDAF-12 act: S. stercoralis DAF-12 nuclear receptor activators, primary screen, cell-based, luminescence, HEK293, GRIP1 co-expression, lit1-tk-luc | hit rate 1% among 370,000 | Nuclear hormone receptor DAF-12 (Strongyloides stercoralis) | HEK293 ssDAF-12/GRIP1 lit1-tk-luc reporter; % of 3 µM dafachronic acid response | activation, % at 6.8 µM;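 active = activation above the mean over all tested compounds plus 3 SD, cut at about 0.9% in these data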;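 note: 0% = DMSO-only wells and 100% = 3 µM delta7-dafachronic acid wells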
Wnt bcat act: Wnt/beta-catenin pathway activators, primary screen, cell-based, plate reader, single point; activation, % at 9.35 µM; Wnt/beta-catenin reporter cell assay, activator; hit rate 1.2% among 300,000; in the data active = activation above about 30%, passing the limit was not always enough; inconclusive = no clear call, values can overlap the other calls;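 note: 0% = neutral control wells and 100% = positive control wells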
DAX1 StAR inh: DAX1 (NR0B1) inhibitors on StAR promoter, primary screen, cell-based, luminescence, SF-1 (NR5A1), full-length DAX-1 | HEK293T StAR-luciferase reporter, SF-1/DAX-1 repression relief | inhibition, % at 6.8 µM | hit rate 1.1% among 370,000;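 active = inhibition above the mean over all tested compounds plus 3 SD, cut at about 3.6% in these data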;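 note: 0% = DAX-1 cells with DMSO and 100% = cells lacking DAX-1 with DMSO; higher inhibition means more luminescence from relief of DAX-1 repression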
hcDAF-12 act: H. contortus DAF-12 nuclear receptor activators, primary screen, cell-based, luminescence, HEK293, lit1-tk-luc reporter. HEK293 hcDAF-12 lit1-tk-luc reporter; 0% DMSO, 100% Δ7-dafachronic acid. activation, % at 6.8 µM. hit rate 1.4% among 370,000;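 active = activation above the mean of all tested compounds plus 3 SD, cut at about 5.5% in these data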;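 note: 100% = response to 3 µM Δ7-dafachronic acid high control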
Numbers without * were called inactive; ? = inconclusive; · = no result shown.

SMILES	hgDAF-12 ag	esBAF inh	ssDAF-12 act	Wnt bcat act	DAX1 StAR inh	hcDAF-12 act
Cc1ccc(NC(=O)c2cnc3ccccc3n2)cc1C	7	32	0	42*	1	4
CN(c1ccccc1)S(=O)(=O)c1ccc(C(=O)NCc2ccccc2CN2CCCC2)cc1	-2	-8	-1	1	4.3*	-2
C[C@@H]1CN([C@@H](C)CO)C(=O)c2cc(NS(=O)(=O)c3ccc(Cl)cc3)ccc2O[C@@H](C)CCCCO[C@H]1CN(C)S(=O)(=O)c1cn(C)cn1	·	-3	·	·	·	·
Cn1c(SCC(=O)NCc2cccs2)nnc1-c1cccs1	2	·	-1	-4	0	1
C=CCn1c(=O)c(C(=O)Nc2ccccc2C(=O)OCC)c(O)c2ccccc21	-1	1	-1	-1	-1	1
COc1ccc(CCC(=O)Nc2sccc2C#N)cc1	12*	·	0	11	3	2
CC(C)=CCC/C(C)=C/CNC(=O)C[C@H]1C[C@H](C(=O)N2CCCCC2)[C@@]2(CCc3ccccc3)c3[nH]c4ccc(Cl)cc4c3CCN2C1=O	-1	-4	-1	-3	0	0
CCN(CC)C(=O)Nc1cnc2ccccc2c1	2	-8	0	·	1	3
O=C(C[C@H]1C=C[C@@H](NC(=O)c2ccccc2)[C@@H](CO)O1)NCCc1ccncc1	·	2	·	·	·	·
O=C(C[C@H]1C[C@@H]2c3cc(NC(=O)C4CCC4)ccc3O[C@@H]2[C@H](CO)O1)NCC(F)(F)F	·	0	·	·	·	·
CC1=CC(C)=Nc2ccccc2N1	11*	24	2.1*	·	3	5.6*
O=C(Nn1c(SCc2cccc([N+](=O)[O-])c2)nc2ccccc2c1=O)c1ccccc1	13*	·	0	43*	3	4
C[C@@H]1CN([C@@H](C)CO)C(=O)c2cc(NS(=O)(=O)c3ccc(Cl)cc3)ccc2O[C@@H]1CN(C)Cc1ccc(-c2ccccc2)cc1	·	2	·	·	·	·
N/C(=N\OC(=O)CCCOc1ccc(Cl)cc1Cl)c1ccccn1	0	-3	-2	-1	1	0
O=C(O)c1ccc(-n2cc(C(=O)c3ccccc3O)cn2)cc1	2	7	-1	4	1	2
COc1ccc(S(=O)(=O)N(C)C[C@@H]2OCCCC[C@@H](C)Oc3ccc(NC(=O)NC4CCCCC4)cc3C(=O)N([C@H](C)CO)C[C@H]2C)cc1	·	5	·	·	·	·
COc1cccc(-c2cc3nc(NCc4cccnc4)n(C)c(=O)c3s2)c1	9	46*	1.0*	0	2	5
CCOC(=O)Cn1nc(-c2ccccc2)c2cnc3ccc(C)cc3c21	1	12	1	1	0	6.3*
Cc1ccc(-c2cn3c(n2)SCC3)cc1	7	7	-1	65*	2	2
C[C@H](CO)N1C[C@H](C)[C@H](CN(C)S(=O)(=O)c2cn(C)cn2)OCCCC[C@H](C)Oc2ccc(NC(=O)Nc3ccc(C(F)(F)F)cc3)cc2C1=O	·	4	·	·	·	·
O=C(O)c1cc2nc(-c3ccccc3)cc(-c3ccccc3)n2n1	-1	·	-1	7	0	-2
CCC(=O)Nc1nc2ccc(S(C)(=O)=O)cc2s1	8	·	-1	0	-1	-3
Cc1cccc(OCCn2c(=O)sc3ccccc32)c1	8	68*	0	·	1	1
C#CCN(C(=O)c1cc(COc2ccc(C)c(C)c2)on1)C1CCCCC1	-3	-2	-1	-1	0	-1
COc1cc2c(cc1NC(=O)c1ccc3c(c1)OCO3)oc1ccccc12	-1	47*	-1	22	1	-1
SMILES	hgDAF-12 ag	esBAF inh	ssDAF-12 act	Wnt bcat act	DAX1 StAR inh	hcDAF-12 act
Cc1cccc(-c2nc(C#N)c(N3CCC(C)CC3)o2)c1	8	10	0	18	1	1
CCOC(=O)C1(Cc2cccc(OC)c2)CCCN(C(=O)c2ccc(OC)o2)C1 (stereo not given)	5	80*	0	?	4.3*	5
COc1ccccc1S(=O)(=O)N1CC[C@@H]2[C@@H](CO)Nc3ccc(-c4cccc(C#N)c4)cc3[C@@H]21	·	-6	·	·	·	·
O=C(NCc1ccccc1)c1ccc([N+](=O)[O-])cc1	-3	·	-1	-1	2	0
Cc1cc(C)n(C(=O)CNc2ccc(C)c(C)c2)n1	1	63*	0	·	0	0
Cc1ccc(-c2ccc(SCC(=O)Nc3nonc3C)nn2)cc1	0	-3	-1	·	0	0
COc1cccc(NC(=O)COC(=O)c2sccc2C)c1	13*	50*	0	7	3.7*	6.4*
O=C(CSc1ccc(-c2ccncc2)nn1)N1CCCCC1	0	·	-1	0	-1	-1
COc1ccc(N=Cc2nc(-c3ccccc3)oc2OC(C)=O)cc1	-1	-7	-1	5	1	0
O=C(c1cc(COc2ccc(F)cc2Cl)on1)N1C[C@H]2CC[C@H]1C2	5	43*	0	0	3	1
O=C(NCC[C@@H]1CC[C@@H](NC(=O)C2CCC2)[C@@H](CO)O1)c1cnccn1	·	-4	·	·	·	·
CC(C)CNS(=O)(=O)c1ccc(CCC(=O)Nc2ccc3c(c2)OCCO3)cc1	0	5	-1	·	-1	-1
O=C(/C=C/c1ccc([N+](=O)[O-])cc1)c1cccs1	0	15	-2	-2	1	0
O=C(CNC(=O)c1ccc2ccccc2c1)NC1CCCCC1	1	21	-2	13	-1	0
C[C@@H]1CN([C@@H](C)CO)C(=O)c2cc(NS(=O)(=O)c3cccs3)ccc2O[C@@H](C)CCCCO[C@@H]1CN(C)S(=O)(=O)c1ccc(F)cc1	·	7	·	·	·	·
COc1ccccc1N(CC(N)=O)S(=O)(=O)c1ccc(C)cc1	3	1	1.1*	·	0	0
CCOC(=O)c1nn(-c2ccc(Cl)cc2)cc1O	7	65*	-1	?	2	2
Cc1sc2c(c1C)CN(Cc1ccncc1)CN2C(=O)c1ccco1	5	13	-1	·	1	3
CSc1snc(SCC(N)=O)c1C#N	12*	0	-1	-2	0	-1
Cc1cc(NC(C)c2ccccc2)n2ncc(-c3ccccc3)c2n1 (stereo not given)	8	59*	0	27	1	2
C[C@@H]1CCCCO[C@@H](CN(C)C(=O)Nc2cccc3ccccc23)[C@H](C)CN([C@@H](C)CO)C(=O)c2cc(NS(C)(=O)=O)ccc2O1	·	5	·	·	·	·

Screening data (PubChem)
